This is a sample that favours compounds with a hit; in the whole collection about 1.8% have one here.
CCHF vOTU inh-1: blocks the CCHF virus ovarian tumor domain protease; CCHFV vOTU protease, Pep-AMC fluorescence; inhibition, % at 11.5 µM; 0.55% of 370,000 active; AID 651958; note: 0% = vehicle wells with enzyme and 100% = no enzyme wells
Vc quorum ag: quorum light induction in luxS cqsA deficient V. cholerae. AID 588436. 0.16% of 350,000 active. activation, % at 18.7 µM. V. cholerae BH1578 lux reporter, luminescence, 6 h; in the data active = activation mostly above about 9.7%, no sharp cut-off
MazF activator: activators of E. coli MazEF toxin-antitoxin RNase; P0AE70; FAM/BHQ RNA-DNA oligo cleavage fluorescence, 5 h; activation, % at 20 µM; 0.32% of 350,000 active; AID 504720; in the data active = activation above about 50%
Target sequence (P0AE70 whole entry, looked up): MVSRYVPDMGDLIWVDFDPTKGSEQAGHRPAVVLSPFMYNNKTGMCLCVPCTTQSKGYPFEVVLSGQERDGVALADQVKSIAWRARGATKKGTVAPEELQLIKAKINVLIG
VHR inh abs: inhibitors of human VHR1 phosphatase (DUSP3). recombinant VHR phosphatase, pNPP absorbance. P51452. 0.52% of 290,000 active. inhibition, % at 13.3 µM; in the data active = inhibition above about 50%
Target sequence (P51452 whole entry, looked up): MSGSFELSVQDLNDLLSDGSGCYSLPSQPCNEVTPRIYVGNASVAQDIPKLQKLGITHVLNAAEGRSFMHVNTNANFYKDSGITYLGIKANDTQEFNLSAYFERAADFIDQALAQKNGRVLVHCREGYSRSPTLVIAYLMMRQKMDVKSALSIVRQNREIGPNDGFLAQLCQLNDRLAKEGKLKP
Y pestis TopoI: blocks Yersinia pestis topoisomerase I activity. activity, % at 10 µM. 0.064% of 360,000 active. Y. pestis Topo-I cleavage product accumulation, plate reader; in the data active = activity above about 50%, passing the limit was not always enough
PrPC surface inh: inhibitors of human cell surface prion protein PrPC. inhibition, % at 13.8 µM. TR-FRET read-out. AID 720596. 0.43% of 370,000 active. P04156; in the data active = inhibition above about 24%; note: 0% = median of the test wells and 100% = reference compound wells
CCHF vOTU inh-2: CCHFV vOTU protease inhibition, confirmation; shares compounds with CCHF vOTU inh-1; 17% of 1,900 active; Recombinant CCHFV vOTU, Pep-AMC fluorescence; inhibition, % at 11.5 µM; AID 686976
Active calls of the source: *; i = inactive; . = not tested or not shown. Cut-off read from the data, not from the text of the source, unless noted: active = inhibition above about 30%; inactive = the rest.

SMILES | CCHF vOTU inh-1 | Vc quorum ag | MazF activator | VHR inh abs | Y pestis TopoI | PrPC surface inh | CCHF vOTU inh-2
O=C(COc1ccccc1)N/N=C/c1sc(=O)n(Cc2cccc(C(=O)O)c2)c1Cl | -2.0 | -0.2 | -17.4 | -17.0 | 2.7 | -6.1 | .
C/C(=N\NC(=O)CN1CCCCC1)c1cccc([N+](=O)[O-])c1 | 3.0 | i | 9.5 | . | -4.9 | -19.7 | .
COc1cccc(NC(=O)/C=C/c2ccc(S(=O)(=O)N3CCOCC3)cc2)c1 | 30.1* | -0.3 | -6.1 | . | -8.2 | -11.7 | -17.4
COc1ccc(C(CNC(=O)C(=O)NC2CCCCC2)N2CCN(C)CC2)cc1 (centres undefined) | 31.7* | -6.2 | 8.5 | . | 0.1 | -7.5 | -13.6
CCCc1nc(C)cc(N2CCN(c3ccccc3)CC2)n1 | -12.7 | i | -10.0 | 1.8 | 1.5 | 0.7 | .
CC[n+]1c(/C=C/c2c[nH]c3ccccc23)ccc2cc(C)ccc21 | 34.2* | . | -101.2 | 33.3 | . | -5.1 | 4.3
COc1ccc(/C=C/C(=O)NCCCNC(=O)/C=C/c2ccc(OC)c(OC)c2)cc1OC | 3.2 | -0.3 | 4.7 | . | -4.8 | -7.0 | .
O=C1NC(=O)N(Cc2ccc(F)cc2)C(=O)/C1=C\c1ccc([N+](=O)[O-])s1 | 31.8* | 1.6 | -39.5 | -7.7 | -23.1 | -7.9 | 22.8
Cc1ccc(SCC(=O)OCC(=O)NC2CCCCCCC2)cc1 | 29.8* | -5.9 | 1.1 | . | 48.6 | 2.4 | 4.2
CSCC(=O)NC1CCCc2c1cnn2-c1cc(F)cc(F)c1 (centres undefined) | 30.2* | -0.7 | 1.0 | -1.9 | 2.4 | 1.9 | -25.6
O=C1c2ccccc2C(=O)c2[nH]c(=O)[nH]c21 | 79.3* | -0.4 | -1.1 | 22.2 | -0.4 | -20.0 | 75.1*
CCOC(=O)N1CCN(C2=C(NS(=O)(=O)c3ccc(C)cc3)C(=O)c3ccccc3C2=O)CC1 | 81.9* | -0.3 | -19.9 | 10.4 | 15.7 | -55.1 | 81.0*
CC(=O)NC(c1ccc(F)c(F)c1)c1nc(-c2cnn(C)c2)cs1 (centres undefined) | -0.5 | 0.0 | . | . | -2.2 | -4.4 | .
COC(=O)c1nn(-c2ccccc2)c2nnc(Cc3ccc(C)cc3)c(=O)n12 | 32.3* | 0.9 | -0.4 | -8.0 | -1.4 | 7.6 | -16.4
O=C(c1cccc(F)c1)N(Cc1ccccn1)CC1CCCO1 (centres undefined) | 1.4 | . | . | . | . | -0.8 | .
Cc1ccccc1CNC(=O)C1CCCN(c2ncccn2)C1 (centres undefined) | -7.4 | . | . | . | . | -2.6 | .
CCc1nc2c(OCc3cc(Cl)cc(Cl)c3)cccn2c1N(C)C(=O)c1cccc(OC)c1 | 14.7 | i | . | . | 18.9 | -0.4 | .
CCn1c(SCc2ccccc2Cl)nnc1-c1ccccc1OC | 2.5 | . | . | . | . | 1.0 | .
Cc1cc(C)c(NC(=O)COC(=O)c2ccc([N+](=O)[O-])s2)c(C)c1 | 54.3* | -0.1 | 5.0 | 10.5 | 1.7 | 4.7 | -16.6
COc1ccc(-n2nnnc2SCC(=O)c2cccc(OC)c2)cc1 | 30.8* | -0.6 | 2.0 | 0.0 | 29.6 | 6.9 | -13.4
CCc1ccccc1NC1=NCC(=O)N1Cc1ccc(OC)cc1 | -2.5 | -1.4 | 1.7 | 20.0 | 7.1 | 2.3 | .
O=C(Nc1ccc(F)cc1)N[C@@H]1C[C@@H]2O[C@H](CO)CC[C@@H]2O[C@@H]1CCc1ccc(C2=CCCC2)cc1 | 5.1 | . | . | . | . | 5.9 | .
CCCCCCN1C[C@H](n2cc(COC(=O)c3ccccc3)nn2)[C@@H](O)C[C@@H]1c1ccc(C)cc1 | 36.7* | -0.2 | -14.8 | . | 2.7 | -3.5 | 7.9
Cc1ccc(C(=O)n2ccc3ccc(-c4ccc5ccn(Cc6ccccc6)c5c4)cc32)cc1 | 2.5 | . | . | . | . | 7.2 | .
Cc1cc2cc(CN(Cc3ccco3)C(=S)NCC3CCCO3)c(=O)[nH]c2cc1C (centres undefined) | 30.9* | -0.2 | -7.7 | -1.7 | 14.6 | 10.8 | -14.1
SMILES | CCHF vOTU inh-1 | Vc quorum ag | MazF activator | VHR inh abs | Y pestis TopoI | PrPC surface inh | CCHF vOTU inh-2
CC1(C)CC(=O)C=C(Nc2ccc(Br)cn2)C1 | 30.6* | -0.4 | 6.0 | 3.1 | 1.2 | -3.0 | -1.3
CCc1nnc(N/N=C/c2cc(Br)c(O)cc2O)n1N | 96.3* | i | 1.9 | 4.9 | -9.7 | -2.4 | 13.5
O=c1c(=Nc2ccccc2O)c(=O)c2ccccc12 | 49.0* | -0.4 | 5.2 | 1.2 | 1.9 | -6.8 | -0.9
Cc1ccc(OCCn2c(C)c(/C=N/n3cnnc3)c3ccccc32)cc1 | 24.3 | 0.4 | 49.0 | 25.0 | 24.8 | 1.1 | .
Cc1ccc(C)c(OCCC(=O)OCC(=O)NC2CCCC2)c1 | 7.6 | i | -0.2 | . | 1.3 | -8.8 | .
O=S(=O)(Nc1ccc(O)c2ccccc12)c1cccs1 | 107.7* | -0.1 | 23.4 | 3.0 | -3.9 | -13.1 | -0.7
C[C@H]1CCC(=O)N([C@H](COc2ccccc2)Cc2ccccc2)CC1 | 30.8* | 0.4 | 0.3 | 12.7 | 19.4 | 11.7 | 5.7
O=C1c2ccccc2C(=O)c2c1cccc2N1CCCC1 | 74.9* | -1.3 | 1.5 | 0.1 | 1.1 | -57.4 | -5.3
CC(=O)N(C)C1=C(N2CCOCC2)C(=O)c2ccccc2C1=O | . | 2.7 | -0.1 | 5.0 | -17.6 | . | .
CCOc1ccc(Nc2ccc(N)c(S(=O)(=O)O)c2)cc1 | 29.6* | 3.4 | 5.2 | . | -8.6 | -11.7 | 8.0
COc1cc(C(c2c(C)[nH]n(-c3ccccc3)c2=O)c2c(C)[nH]n(-c3ccccc3)c2=O)cc(OC)c1OC | 80.3* | 5.3 | 2.4 | 20.6 | -10.3 | 2.5 | -4.0
Cn1nnnc1NCc1ccc(Cl)cc1 | 11.5 | . | 10.1 | 20.7 | 1.1 | 6.7 | .
O=c1oc(-c2ccccc2)nc2sc3c(c12)CCC3 | 2.4 | i | 13.3 | 36.0 | 7.7 | -10.1 | .
Nc1cc2cccnc2cc1Cl | 39.2* | i | 0.9 | . | -3.6 | -7.8 | 7.8
COC(=O)C[C@@H]1C=C[C@H](NC(=O)Nc2ccc(OC)cc2)[C@@H](CO)O1 | 11.3 | . | . | . | . | -4.6 | .
COc1ccc([C@H]2N[C@]3(CCCN(Cc4cccn4C)C3=O)[C@H]3C(=O)N(C)C(=O)[C@@H]23)cc1 | -9.7 | i | 2.2 | . | 16.0 | -8.6 | .
CCc1cc2cc(C)ccc2nc1SCC(=O)NNC(=O)c1ccco1 | 4.0 | i | 0.8 | 33.1 | 25.0 | 15.5 | .
O=C(O)c1cccc(Nc2ccncc2[N+](=O)[O-])c1 | 29.7* | -0.9 | 8.2 | . | -5.6 | -28.2 | -10.6
Fc1ccccc1-c1n[nH]c(=S)n1N=Cc1ccc(-c2ccccc2)cc1 | 8.1 | . | . | . | . | 7.8 | .
Cn1c(C(=O)N2CCC(C(=O)N3CCN(Cc4ccc5c(c4)OCO5)CC3)CC2)cc2sccc21 | -0.6 | -0.4 | -1.4 | 15.1 | 30.5 | -0.6 | .
CCNC1=C(Cl)C(=O)c2ccccc2C1=O | 53.2* | i | 3.3 | -2.5 | -9.9 | -54.3 | 47.5*
Cc1nn(-c2cccc(Cl)c2)c2c1C(c1cccnc1)C(C#N)=C(N)O2 (centres undefined) | 35.5* | i | 13.1 | 18.9 | -18.4 | -5.5 | -19.8
